Inconclusive results are not listed. A call without a number means that no potency is given here. Calls of active or inactive are those of the source. The call rests on the fitted dose curve; in most records, active means well fitted inhibition curve with a large enough effect; inconclusive means small, poorly fitted or top-dose-only effect; inactive means flat fitted curve, though single readings scatter.
biological target: Ubiquitin carboxyl-terminal hydrolase 1 (Homo sapiens) (UniProt O94782); experiment: Inhibitors of USP1/UAF1: Pilot qHTS (AID 504865); conditions: purified USP1/UAF1, Ub-rhodamine cleavage fluorescence; series mostly up to 114 µM; further: nearly all actives have a fitted effect of over 35% in size
Sequence (O94782 whole entry, looked up): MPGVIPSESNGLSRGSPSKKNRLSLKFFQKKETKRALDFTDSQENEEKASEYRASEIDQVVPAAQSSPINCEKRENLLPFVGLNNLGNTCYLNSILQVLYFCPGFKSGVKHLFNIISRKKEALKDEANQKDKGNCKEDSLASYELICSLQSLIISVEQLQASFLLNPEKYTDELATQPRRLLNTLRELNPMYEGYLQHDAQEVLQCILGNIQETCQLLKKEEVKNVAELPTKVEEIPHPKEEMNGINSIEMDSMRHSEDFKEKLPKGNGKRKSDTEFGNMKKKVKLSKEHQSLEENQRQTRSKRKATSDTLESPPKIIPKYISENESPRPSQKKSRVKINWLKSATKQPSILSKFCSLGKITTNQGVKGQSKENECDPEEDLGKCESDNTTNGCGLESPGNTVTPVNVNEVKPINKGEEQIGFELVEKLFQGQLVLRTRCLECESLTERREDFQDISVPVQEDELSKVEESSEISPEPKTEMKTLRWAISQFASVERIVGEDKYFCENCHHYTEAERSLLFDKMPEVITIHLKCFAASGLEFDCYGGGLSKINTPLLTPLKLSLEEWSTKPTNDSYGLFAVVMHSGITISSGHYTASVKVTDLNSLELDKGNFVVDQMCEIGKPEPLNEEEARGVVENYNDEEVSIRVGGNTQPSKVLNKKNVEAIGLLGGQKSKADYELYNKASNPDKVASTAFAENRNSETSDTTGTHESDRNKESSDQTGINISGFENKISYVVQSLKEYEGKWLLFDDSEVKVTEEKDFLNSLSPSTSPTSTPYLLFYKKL
Method in brief: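 USP1/UAF1 complex (1nM) preincubated with compound 15 min at room temperature, then Ub-Rho substrate (150nM final) added. Fluorescence read kinetically at 480/540 nm, 6 reads every 60 seconds. Buffer: 50mM HEPES pH 7.8, 0.5mM EDTA, 0.1 mg/ml BSA, 1mM TCEP, 0.01% Tween-20.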
Potency means the concentration at half of the fitted maximal effect.

Structure (SMILES)	Potency
CCCC(=O)O	inactive
Oc1cc(O)cc(O)c1	inactive
CCCC(CCC)C(=O)OC1C[C@H]2CC[C@@H](C1)[N+]2(C)C (stereo not given in full)	inactive
F[Si-2](F)(F)(F)(F)F	inactive
COC(=O)CC[C@H](N)C(=O)O	inactive
CCCCC	inactive
CC1CCC(NC(=O)N(CCCl)N=O)CC1 (stereo not given)	inactive
CC(=O)Oc1cccc2c1C(=O)c1c(OC(C)=O)cc(C(=O)O)cc1C2=O	inactive
Nc1nc(=O)n([C@@H]2CS[C@H](CO)O2)cc1F	inactive
CC(=O)[C@H]1CC[C@H]2[C@@H]3C=CC4=CC(=O)CC[C@@]4(C)[C@H]3CC[C@]12C	inactive
O=P(O)(O)OC[C@H](O)CO	inactive
CN(Cc1ccccc1)Cc1ccccc1	inactive
CCCCC[C@H](O)/C=C/[C@H]1[C@H](O)CC(=O)[C@@H]1C/C=C\CCCC(=O)O	inactive
COc1cc(NCCCC(C)N)c2ncccc2c1 (stereo not given)	11.2 µM (active)
O=C(OC1C[C@@H]2CC3C[C@H](C1)N2CC3=O)c1c[nH]c2ccccc12 (stereo not given in full)	inactive
COc1ccc2c(=O)c(C)c(-c3ccccc3)oc2c1CN(C)C	inactive
CCCCC(CC)COS(=O)(=O)O (stereo not given)	inactive
Cn1cc(NC(=O)c2cc(NC(=O)c3cc(NC=O)cn3C)cn2C)cc1C(=O)NCCC(=N)N	inactive
O=C(O)c1ccc(NC(=O)[C@H](Cc2ccc(O)cc2)NC(=O)c2ccccc2)cc1	inactive
CO	inactive

Reference: PubChem BioAssay (NCATS)
